From PubChem BioAssay (NCATS) come the findings set out here.

Where “and” joins values, the source holds several entries; their conditions need not be identical. Identical values can stand only once. Results filed as inconclusive are left out. Where a call stands in place of a potency, no number is given. Some compounds were tested as several samples or in several runs, with calls that do not always agree. Calls of active or inactive are those of the source. Calls follow the shape of the dose curve; as a rule, active = well fitted inhibition curve with a large enough effect; inconclusive = small, poorly fitted or top-dose-only effect; inactive = flat fitted curve, though single readings scatter.
Potency is read from the fitted curve at half-maximal effect.

The first assay relates to MKL-2. In words: qHTS assay to identify novel small-molecules to repurpose for Merkel cell carcinoma treatment (AID 1296009). Also: nearly all actives have a fitted effect of over 60% in size. As to conditions: MCC and control cell lines, CellTiter-Glo viability, 72 h; series mostly up to 46 µM. The essentials: (§1)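 Cells exposed to NPC (8-point) and MIPE (11-point) compound dilutions for 72 hr at 37 degree celsius; viability read by CellTiter-Glo luminescence, normalized to no-cell and DMSO in-plate controls.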
On to `CN(C)c1ccc(C2Nc3ccc4ccccc4c3C3=C2C(=O)CC(C)(C)C3)cc1Br` (centres undefined), for which the Potency result was “inactive”.

For `COc1ccc2nc(S(=O)Cc3ncc(C)c(OC)c3C)[nH]c2c1` (centres undefined), the Potency entry was “inactive”.

Consider `Fc1ccc(Cl)cc1-c1nc(Nc2ccncc2)c2nccnc2n1`, for which the Potency result was “inactive”.

`CS(=O)(=O)Oc1ccc2c(NC(N)=O)c(C(=O)c3ccc(Cl)cc3Cl)oc2c1`: the Potency is 2960 nM (active).

On to `Cc1cccc(-c2nn(C(=S)Nc3ccccc3)cc2-c2ccnc3ccccc23)n1`, for which the Potency entry was “inactive”.

For `CCC(C)n1ncn(-c2ccc(N3CCN(c4ccc(OC[C@H]5CO[C@](Cn6cncn6)(c6ccc(Cl)cc6Cl)O5)cc4)CC3)cc2)c1=O` (some centres undefined), the Potency result is “inactive”.

Regarding `NC(=O)c1ccc(I)c([N+](=O)[O-])c1`, the Potency entry is “inactive”.

As for `Nc1ncnc2nc(-c3ccc(N4CCOCC4)nc3)cc(-c3cccc(Br)c3)c12`, the Potency result is “inactive”.

With `COc1ccc(-c2c(-c3ccc(O)cc3O)n[nH]c2C)cc1`, the Potency result is “inactive”.

In the case of `Cc1c(CCOc2ccc(C(=O)O)cc2)c2cc(Cl)ccc2n1C(c1ccccc1)c1ccccc1`, the Potency result is “inactive”.

With `Cc1ccnc(NS(=O)(=O)c2ccc(NC(=O)Nc3ccc(S(=O)(=O)Nc4nccc(C)n4)cc3)cc2)n1`, the Potency result is “inactive”.

Consider `C[C@]12CC[C@H](O)CC1=CC[C@@H]1[C@H]2CC[C@]2(C)C(c3cccnc3)=CC[C@H]12`, for which the Potency entry was “inactive”.

In the case of `OC(CN1CCC(Cc2ccc(F)cc2)CC1)c1ccc(Cl)cc1` (centres undefined), the Potency entry is “inactive”.

With `NC(=O)c1cnccn1`, the Potency entry is “inactive”.

As for `NC(=O)C1CCCc2c1[nH]c1ccc(Cl)cc21` (centres undefined), the Potency result was “inactive”.

On to `NC(=O)c1ccc(-c2nc(-c3ccc4c(c3)OCO4)c(-c3ccccn3)[nH]2)cc1`, for which the Potency entry was “inactive”.

Consider `CC[C@@H](C)[C@H](NC(=O)[C@H](CC1CCCCC1)NC(=O)c1ccno1)C(=O)N1CCC2(CCc3ccccc32)CC1`, for which the Potency result is “inactive”.

In the case of `CCCn1c(=O)c2[nH]c(C34CC5CC3C[C@@H](C5)C4)nc2n(CCC)c1=O`, the Potency result was “inactive”.

`Cc1ccc(N(CC2=NCCN2)c2cccc(O)c2)cc1`: the Potency result is “inactive”.

Turning to `CCN(c1ccccc1)c1cc(NC)[n+](C)c(C)n1`, the Potency result is “inactive”.

As for `COc1ccc(COc2cc3oc(=O)c4cc(C(C)O)ccc4c3cc2OC)cc1` (centres undefined), the Potency result is “inactive”.

In the case of `C[C@@H]1CN(Cc2ccc(F)cc2)[C@@H](C)CN1C(=O)c1cc2c(C(=O)C(=O)N(C)C)cn(C)c2cc1Cl`, the Potency entry was “inactive”.

For the compound `C[C@]1(c2nc3c(C(N)=O)cccc3[nH]2)CCCN1`, the Potency result is “inactive”.

With `COCCNCCCn1c(C(=O)CF)c(-c2ccc(C)cc2)c2c(N)ncnc21`, the Potency entry was “inactive”.

On to `Cc1cn[nH]c1`, for which the Potency result is “inactive”.

`Cc1n[nH]c(C)c1Cc1sc2c(c1C(=O)N1C[C@H](O)CO1)c(=O)n(C)c(=O)n2CC(C)C`: the Potency result is “inactive”.

`CNC(=O)c1ccc(N2C(=S)N(c3ccc(C#N)c(C(F)(F)F)c3)C(=O)C2(C)C)cc1F`: the Potency entry is “inactive”.

As to `O=C(C1CC1)N1CC[C@@H](Cn2c(-c3ccc(-c4ccc5occc5c4)cc3)nc3cnccc32)C1`, the Potency result is “inactive”.

`COc1ccccc1-c1cccc(-c2c(O)c3cc(C#N)c(Cl)cc3[nH]c2=O)c1`: the Potency result was “inactive”.

As to `O=C(O)[C@@H](c1ccc(OCc2ccc3ccccc3n2)cc1)C1CCCC1`, the Potency entry was “inactive”.

As to `O=S(=O)(N=Cc1c(O)ccc2ccccc12)c1cccs1`, the Potency result was “inactive”.

`CCCc1nn(C)c2c(=O)[nH]c(-c3cc(S(=O)(=O)N4CCN(C)CC4)ccc3OCC)nc12`: the Potency entry was “inactive”.

`NNCCc1ccccc1`: the Potency result is “inactive”.

`COc1ccc(CC2=NN3C([C@@H](CCc4ccccc4)[C@@H](C)O)=NC(C)C3C(=O)N2)cc1OC` (some centres undefined): the Potency result was “inactive”.

Consider `Nc1cccc(S(=O)(=O)N2CCCN(S(=O)(=O)c3ccc4c(c3)OCCO4)CC2)c1`, for which the Potency entry was “inactive”.

A further assay deals with UISO. The description is as above. As to conditions: MCC and control cell lines, CellTiter-Glo viability, 72 h; series mostly up to 46 µM. In a few lines: as §1
On to `CN(C)c1ccc(C2Nc3ccc4ccccc4c3C3=C2C(=O)CC(C)(C)C3)cc1Br` (centres undefined), for which the Potency result is “inactive”.

As to `COc1ccc2nc(S(=O)Cc3ncc(C)c(OC)c3C)[nH]c2c1` (centres undefined), the Potency result was “inactive”.

With `Fc1ccc(Cl)cc1-c1nc(Nc2ccncc2)c2nccnc2n1`, the Potency entry was “inactive”.

As to `CS(=O)(=O)Oc1ccc2c(NC(N)=O)c(C(=O)c3ccc(Cl)cc3Cl)oc2c1`, the Potency result was “inactive”.

Turning to `Cc1cccc(-c2nn(C(=S)Nc3ccccc3)cc2-c2ccnc3ccccc23)n1`, the Potency result was “inactive”.

Turning to `CCC(C)n1ncn(-c2ccc(N3CCN(c4ccc(OC[C@H]5CO[C@](Cn6cncn6)(c6ccc(Cl)cc6Cl)O5)cc4)CC3)cc2)c1=O` (some centres undefined), the Potency result is “inactive”.

With `NC(=O)c1ccc(I)c([N+](=O)[O-])c1`, the Potency result is “inactive”.

Turning to `Nc1ncnc2nc(-c3ccc(N4CCOCC4)nc3)cc(-c3cccc(Br)c3)c12`, the Potency entry was “inactive”.

Regarding `COc1ccc(-c2c(-c3ccc(O)cc3O)n[nH]c2C)cc1`, the Potency result was “inactive”.

Turning to `Cc1c(CCOc2ccc(C(=O)O)cc2)c2cc(Cl)ccc2n1C(c1ccccc1)c1ccccc1`, the Potency entry was “inactive”.

`Cc1ccnc(NS(=O)(=O)c2ccc(NC(=O)Nc3ccc(S(=O)(=O)Nc4nccc(C)n4)cc3)cc2)n1`: the Potency result is “inactive”.

Consider `C[C@]12CC[C@H](O)CC1=CC[C@@H]1[C@H]2CC[C@]2(C)C(c3cccnc3)=CC[C@H]12`, for which the Potency entry was “inactive”.

As for `OC(CN1CCC(Cc2ccc(F)cc2)CC1)c1ccc(Cl)cc1` (centres undefined), the Potency entry was “inactive”.

In the case of `NC(=O)c1cnccn1`, the Potency entry was “inactive”.

For the compound `NC(=O)C1CCCc2c1[nH]c1ccc(Cl)cc21` (centres undefined), the Potency entry is “inactive”.

In the case of `NC(=O)c1ccc(-c2nc(-c3ccc4c(c3)OCO4)c(-c3ccccn3)[nH]2)cc1`, the Potency entry is “inactive”.

For `CC[C@@H](C)[C@H](NC(=O)[C@H](CC1CCCCC1)NC(=O)c1ccno1)C(=O)N1CCC2(CCc3ccccc32)CC1`, the Potency result is “inactive”.

Take `CCCn1c(=O)c2[nH]c(C34CC5CC3C[C@@H](C5)C4)nc2n(CCC)c1=O`: the Potency entry was “inactive”.

On to `Cc1ccc(N(CC2=NCCN2)c2cccc(O)c2)cc1`, for which the Potency entry is “inactive”.

With `CCN(c1ccccc1)c1cc(NC)[n+](C)c(C)n1`, the Potency entry is “inactive”.

In the case of `COc1ccc(COc2cc3oc(=O)c4cc(C(C)O)ccc4c3cc2OC)cc1` (centres undefined), the Potency entry was “inactive”.

Regarding `C[C@@H]1CN(Cc2ccc(F)cc2)[C@@H](C)CN1C(=O)c1cc2c(C(=O)C(=O)N(C)C)cn(C)c2cc1Cl`, the Potency result is “inactive”.

As for `C[C@]1(c2nc3c(C(N)=O)cccc3[nH]2)CCCN1`, the Potency result was “inactive”.

Consider `COCCNCCCn1c(C(=O)CF)c(-c2ccc(C)cc2)c2c(N)ncnc21`, for which the Potency entry was “inactive”.

Take `Cc1cn[nH]c1`: the Potency entry was “inactive and 2.96 µM (active)”.

For the compound `Cc1n[nH]c(C)c1Cc1sc2c(c1C(=O)N1C[C@H](O)CO1)c(=O)n(C)c(=O)n2CC(C)C`, the Potency result was “inactive”.

`CNC(=O)c1ccc(N2C(=S)N(c3ccc(C#N)c(C(F)(F)F)c3)C(=O)C2(C)C)cc1F`: the Potency result is “inactive”.

With `O=C(C1CC1)N1CC[C@@H](Cn2c(-c3ccc(-c4ccc5occc5c4)cc3)nc3cnccc32)C1`, the Potency result was “inactive”.

In the case of `COc1ccccc1-c1cccc(-c2c(O)c3cc(C#N)c(Cl)cc3[nH]c2=O)c1`, the Potency entry was “inactive”.

On to `O=C(O)[C@@H](c1ccc(OCc2ccc3ccccc3n2)cc1)C1CCCC1`, for which the Potency result was “inactive”.

On to `CCCc1nn(C)c2c(=O)[nH]c(-c3cc(S(=O)(=O)N4CCN(C)CC4)ccc3OCC)nc12`, for which the Potency entry is “inactive”.

On to `NNCCc1ccccc1`, for which the Potency result is “inactive”.

In the case of `COc1ccc(CC2=NN3C([C@@H](CCc4ccccc4)[C@@H](C)O)=NC(C)C3C(=O)N2)cc1OC` (some centres undefined), the Potency entry was “inactive”.

`Nc1cccc(S(=O)(=O)N2CCCN(S(=O)(=O)c3ccc4c(c3)OCCO4)CC2)c1`: the Potency entry was “inactive”.
